Results on 39 compounds are retold here after PubChem BioAssay (NCI).

Each structure is given as a SMILES string. This is part of a sample that, as a whole, favours compounds with a hit. Of some 79,000 tested, about 15% had one in any assay. Activity calls are given as the source filed them. Rule as the data show it: active = growth inhibition above about 70%; inactive = the rest.

A short description of this assay: NCI Yeast Anticancer Drug Screen. Data for the cln2 rad14 strain (AID 165).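 Also: 0% = growth equal to vehicle treated cultures.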 Conditions: S. cerevisiae cln2 rad14 strain, at 5.0 µM (retest, dose inferred, filed as 0.5), active compounds read high. The gist of the method: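 Growth of compound-exposed yeast (cln2 rad14 genotype) measured and expressed as inhibition relative to vehicle.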
For `Cc1cn(C2CC(Br)C(COC(c3ccccc3)(c3ccccc3)c3ccccc3)O2)c(=O)[nH]c1=O` (centres undefined), the growth inhibition was 2% (inactive).

As for `CC1CCN(CCOC(=O)C(c2ccccc2)C2C=CCCC2)C1` (centres undefined), the growth inhibition is 7% (inactive).

With `C=CC(c1ccccc1)[C@@]1(OC(C)=O)C(=O)C(=O)OC1C1COC(C)(C)O1` (some centres undefined), the growth inhibition was 30% (inactive).

For the compound `CC(C)S(=O)(=O)ON1C(=O)c2ccc(N(C)C)cc2C1=O`, the growth inhibition is 24% (inactive).

For `CCCC(Sc1ccccc1)c1ccccc1NC(C)=O` (centres undefined), the growth inhibition was 6% (inactive).

For `Oc1c(C(Nc2ccccn2)c2ccccc2)ccc2cccnc12` (centres undefined), the growth inhibition is -11% (inactive).

As to `CC(=O)NC1=C(Cl)C(=O)c2ccccc2C1=O`, the growth inhibition is 21% (inactive).

On to `CC1OC(c2ccc3c(c2)OCO3)OC1C` (centres undefined), for which the growth inhibition was 0% (inactive).

For the compound `CN(C)CC(CN1CCCC1)C(=O)c1ccccc1` (centres undefined), the growth inhibition was 26% (inactive).

Regarding `O=S(=O)(O)c1ccc2c(c1)C1C(C3C2C2(Cl)C(Cl)=C(Cl)C3(Cl)C2(Cl)Cl)C2(Cl)C(Cl)=C(Cl)C1(Cl)C2(Cl)Cl` (centres undefined), the growth inhibition is 34% (inactive).

Turning to `Cc1cc(Cl)nc2ccc(Cc3ccc4nc(Cl)cc(C)c4c3)cc12`, the growth inhibition is 3% (inactive).

For the compound `CC1CCC2(C)C(CC=C(C=O)C2(O)C=O)C12CO2` (centres undefined), the growth inhibition was 99% (active).

As to `Cc1c(C)c(C)c(C(=O)c2ccccc2C(=O)NCCSC(C)(C)C)c(C)c1C`, the growth inhibition is 53% (inactive).

Consider `O=[N+]([O-])C(=C1Nc2ccccc2N1)C(Cl)=C(Cl)Cl`, for which the growth inhibition is 10% (inactive).

With `CCCCNc1ccc(C(=O)OC2CCN(C)CC2)c(Cl)c1`, the growth inhibition was 98% (active).

In the case of `CC(C)(C)OC(=O)c1ccc(NCC2=C(Br)C(=O)C=CC2=O)cc1`, the growth inhibition was 5% (inactive).

Consider `N#CC(c1ccc(Cl)cc1)c1ccc([N+](=O)[O-])cc1` (centres undefined), for which the growth inhibition was -4% (inactive).

As for `O=C(CC(=O)c1ccccc1NC1=Cc2ccccc2C(=O)C1=O)C(=O)NC1=C(Cl)C(=O)c2ccccc2C1=O`, the growth inhibition is 16% (inactive).

As for `O=S(=O)(Nc1ccc2c3c(cccc13)C=C2)c1ccccc1`, the growth inhibition was -9% (inactive).

As to `CC(=O)c1cccc(NC(=O)C(=O)NNc2n[nH]c(=S)n2N)c1`, the growth inhibition was 19% (inactive).

Take `Nc1ncc(C(=O)c2ccccc2)cc1[N+](=O)[O-]`: the growth inhibition was -56% (inactive).

On to `COc1ccc2cc(C3CCCC3(C)CC(=O)O)ccc2c1` (centres undefined), for which the growth inhibition was 3% (inactive).

Regarding `CNc1ccc(N=O)cc1`, the growth inhibition is 19% (inactive).

Consider `S=c1sc2nc(Cl)nc(Cl)c2s1`, for which the growth inhibition is 97% (active).

On to `CC(=O)O/C=C1\c2ccccc2CCC1c1ccc2ccccc2c1` (centres undefined), for which the growth inhibition was -19% (inactive).

As for `CC1(C)C2CCC(C2)C1OC(=O)c1ccccc1C(=O)O` (centres undefined), the growth inhibition is 10% (inactive).

`Cc1cc(=O)oc2c3c(ccc12)OC(c1ccc(Br)cc1)CC3=O` (centres undefined): the growth inhibition was 11% (inactive).

Take `Cc1cc(N(CCOS(C)(=O)=O)CCOS(C)(=O)=O)ccc1C=Nc1cccc(Cl)c1`: the growth inhibition was -3% (inactive).

Turning to `CN(C)CCOc1cc2c(c3ccccc13)-c1ccccc1C2O` (centres undefined), the growth inhibition is 1% (inactive).

As to `NC(=S)C(=Nc1ccccc1F)Nc1ccccc1F`, the growth inhibition is -6% (inactive).

Turning to `CCCCOc1ccc(NC(=S)Nc2ccc(OCCN(CC)CC)cc2)cc1`, the growth inhibition was 4% (inactive).

With `CC1CCN(CC(=O)N2c3ccccc3Sc3cc4ccccc4cc32)CC1`, the growth inhibition was -37% (inactive).

On to `CC(C)C1COC(c2ccc3ccccc3c2-c2c(O[Si](C)(C)C(C)(C)C)ccc3ccccc23)=N1` (centres undefined), for which the growth inhibition was 13% (inactive).

For the compound `CN(C)c1ccc(/C=C(\C#N)c2cccc(Cl)c2)cc1`, the growth inhibition was -3% (inactive).

Turning to `CCN(CC)CCNc1ccc(C)c2oc3ccc(O)cc3c(=O)c12`, the growth inhibition is 1% (inactive).

On to `CN(C)CC1CCc2c(ccc3ccccc23)C1=O` (centres undefined), for which the growth inhibition was 12% (inactive).

With `C[C@]12CCC(=O)C=C1CC[C@@H]1[C@@H]2[C@@H](O)C[C@@]2(C)[C@H]1CC[C@]2(O)C(=O)COC(=O)CCC1CCCC1`, the growth inhibition is 49% (inactive).

On to `O=C(CSc1nnc(Cc2ccccc2)o1)Nc1ccc(Cl)cc1[N+](=O)[O-]`, for which the growth inhibition is 10% (inactive).

`Cc1cccc2c1Oc1ccccc1C2N1C(=O)/C(=C/c2ccccc2Cl)SC1=S` (centres undefined): the growth inhibition was 96% (active).
